# PubChem BioAssay AID1345085 (National Center for Advancing Translational Sciences (NCATS), 2018)
# Inconclusive results are not listed. A number with no mark means an inactive call. Active and inactive are the calls of the source. The call rests on the fitted dose curve; in most records, active means well fitted cell-killing curve with a large enough effect; inconclusive means small, poorly fitted or top-dose-only effect, or effect the other way; inactive means no such curve, though single readings can be large or run the other way.
# System: CAOV3
# Assay: Confirmatory qHTS for gynecologic anti-cancer compounds from libraries of approved drugs and bioactive compounds; further: nearly all actives have a fitted effect of over 55% in size
# Settings: gynecologic cancer cell panel viability, ATPlite luminescence, 48 h; series mostly up to 57.6 µM; activity change, negative = viability loss: at the top concentration
# Procedure, shortened: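 ATP-based luminescent viability (ATPlite) after 48 h drug treatment at 37 °C, 5% CO2, across 57.5 uM–0.977 nM in 1:3 steps. Cells seeded at 1,000 per well 16 h beforehand; IC50 values computed, HEK 293T as selectivity control.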
# On the % scale 0 is the no-effect control and ±100 the full control effect; potency means the concentration at half of the fitted maximal effect.
SMILES,Potency,"activity change, negative = viability loss [%]"
COc1cc(N2CCC(N3CCN(C)CC3)CC2)ccc1Nc1ncc(Cl)c(Nc2ccccc2S(=O)(=O)C(C)C)n1,3.43 µM (active),
COc1cc(Nc2ncc(F)c(Nc3ccc4c(n3)N(COP(=O)(O)O)C(=O)C(C)(C)O4)n2)cc(OC)c1OC,3.43 µM (active),
COc1ccc(CCC(=O)c2c(O)cc(O[C@@H]3O[C@H](CO)[C@@H](O)[C@H](O)[C@H]3O[C@@H]3O[C@@H](C)[C@H](O)[C@@H](O)[C@H]3O)cc2O)cc1O,,12.1
COc1cc(N2CCC(N3CCN(C)CC3)CC2)ccc1Nc1ncnc(Nc2ccccc2S(=O)(=O)C(C)C)n1,15.3 µM (active),
CCCC(=O)O[C@]1(C(=O)CCl)[C@@H](C)C[C@H]2[C@@H]3CCC4=CC(=O)C=C[C@]4(C)[C@@]3(F)C(=O)C[C@@]21C,,-10.5
O=c1c2ccccc2nc2n1CCc1c-2[nH]c2ccccc12,,-12.1
CCCc1nn(C)c2c(=O)[nH]c(-c3cc(S(=O)(=O)N4CCN(C)CC4)ccc3OCC)nc12,,-0.31
CC(Oc1ccc2[nH]nc(/C=C/c3cnn(CCO)c3)c2c1)c1c(Cl)cncc1Cl (centres undefined),2.73 µM (active),
Cc1ccn(-c2ccc(-c3ncco3)cc2)c(=O)c1-c1ccc2nc(N)ncc2c1,,-11.3
Cc1ccc(C(N)=O)cc1Nc1nccc(-c2cn(C(C)C)c3cnccc23)n1,17.2 µM (active),
COc1cc(-c2nn(C3CCC(N4CCN(C(C)=O)CC4)CC3)c3ncnc(N)c23)ccc1NC(=O)c1cc2ccccc2n1C (centres undefined),30.6 µM (active),
Cc1cnc(Nc2ccc(OCCN3CCCC3)cc2)nc1Nc1cccc(S(=O)(=O)NC(C)(C)C)c1,7.69 µM (active),
CCc1c2c(nc3ccc(O)cc13)-c1cc3c(c(=O)n1C2)COC(=O)[C@]3(O)CC,0.0385 µM (active),
CCN(CC)CCNC(=O)c1c(C)[nH]c(/C=C2\C(=O)Nc3ccc(F)cc32)c1C,15.8 µM (active),
OC[C@H]1O[C@@H](n2cnc3c(=S)nc[nH]c32)[C@H](O)[C@@H]1O,1.37 µM (active),
CCn1c(-c2nonc2N)nc2c(C#CC(C)(C)O)ncc(OCC3CCCNC3)c21 (centres undefined),24.3 µM (active),
Cc1cc(CN2CCN(c3c(Br)cnc4nc(-c5ccc(N6CCN(C)CC6)cc5)[nH]c34)CC2)no1,13.7 µM (active),

SMILES,Potency,"activity change, negative = viability loss [%]"
Cc1cc(Nc2nc(N[C@@H](C)c3ncc(F)cn3)ncc2Cl)n[nH]1,7.69 µM (active),
CNC(=O)c1ccccc1Sc1ccc2c(/C=C/c3ccccn3)n[nH]c2c1,6.85 µM (active),
CNC(=O)c1ccccc1Nc1nc(Nc2ccc(N3CCOCC3)cc2OC)ncc1Cl,1.37 µM (active),
C=CC(=O)Nc1cccc(Oc2nc(Nc3ccc(N4CCN(C)CC4)cc3)ncc2Cl)c1,19.3 µM (active),
O=C(Nc1cccnc1)N1CCC(Cc2cccc(Oc3ccc(C(F)(F)F)cn3)c2)CC1,,-13.2
NCCOc1cc(C(=O)Nc2cc(OCCN)c3ccccc3n2)nc(C(=O)Nc2cc(OCCN)c3ccccc3n2)c1,,-15.8
C#C[C@]1(O)CC[C@H]2[C@@H]3CCC4=CC(=O)CC[C@@H]4[C@H]3CC[C@@]21CC,,2.47
CCS(=O)(=O)c1cccc(-c2cc(C(=O)NC3CCN(C)CC3)c(C)c3[nH]c4ncc(C)cc4c23)c1,0.672 µM (active),
CN(C)C/C=C/C(=O)Nc1cc2c(Nc3ccc(F)c(Cl)c3)ncnc2cc1OC1CCOC1 (centres undefined),10.9 µM (active),
O=c1[nH]c(=O)n([C@H]2C[C@H](O)[C@@H](CO)O2)cc1Br,,21.2
CC(C)n1nc(-c2cc3cc(O)ccc3[nH]2)c2c(N)ncnc21,19.3 µM (active),
Nc1nc(Cl)nc2c1ncn2C1OC(CO)C(O)C1F (centres undefined),0.544 µM (active),
COc1ccc(OC)c(-c2nnc3ccc(-c4ccc(OC)c(O[C@@H]5CCOC5)c4)nn23)c1,8.63 µM (active),
O=C(CCCCCCC(=O)Nc1ccccc1)NO,12.2 µM (active),
CCCCN(CCCC)C(=O)CN1C[C@H](c2ccc3c(c2)OCO3)[C@@H](C(=O)O)[C@@H]1c1ccc(OC)cc1,,-12.5
COc1cc2nccc(Oc3ccc(NC(=O)C4(C(=O)Nc5ccc(F)cc5)CC4)cc3)c2cc1OC,21.7 µM (active),
CC(C)[C@@H](CS(=O)(=O)C(C)C)N1C(=O)[C@@](C)(CC(=O)O)C[C@H](c2cccc(Cl)c2)[C@H]1c1ccc(Cl)cc1,,-16.5
